Only some compounds are listed: those with a hit (about 27% of all), similar ones and a draw of the others.
CYP2C9 activ: increases human cytochrome P450 2C9 activity; P11712; recombinant CYP2C9, luciferin-H conversion, luminescence; active compounds read high; factor 1 = untreated enzyme, 0 = blocked; activation factor at 5 µM; hit rate 1.4% among 96,000; AID 1024;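 active means activation factor of 2 or more for CYP2C9 at a 5 µM dose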;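 further: 0 = sulfaphenazole-blocked wells and 1 = vehicle-only wells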
CYP2C9 inh: blocks human cytochrome P450 2C9; P11712; CYP2C9 Supersomes, luciferin-H conversion, luminescence; inhibition, % at 5 µM; hit rate 20% among 96,000;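 active means blocking of liver enzyme CYP2C9 beyond about 50% at 5 µM, limit read from the data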
CYP2C19 inhib: blocks human cytochrome P450 2C19; CYP2C19 Supersomes, luciferin-H EGE luminescence, 30 min; inhibition, % at 5 µM; hit rate 21% among 96,000;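 active means CYP2C19 inhibition above a set limit at 5 µM in the primary screen, cut at about 50% in these data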;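 further: plate controls were negative control wells for no effect and 2.5 mM tranylcypromine positive control for full effect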
Target sequence (P33261 whole entry, looked up): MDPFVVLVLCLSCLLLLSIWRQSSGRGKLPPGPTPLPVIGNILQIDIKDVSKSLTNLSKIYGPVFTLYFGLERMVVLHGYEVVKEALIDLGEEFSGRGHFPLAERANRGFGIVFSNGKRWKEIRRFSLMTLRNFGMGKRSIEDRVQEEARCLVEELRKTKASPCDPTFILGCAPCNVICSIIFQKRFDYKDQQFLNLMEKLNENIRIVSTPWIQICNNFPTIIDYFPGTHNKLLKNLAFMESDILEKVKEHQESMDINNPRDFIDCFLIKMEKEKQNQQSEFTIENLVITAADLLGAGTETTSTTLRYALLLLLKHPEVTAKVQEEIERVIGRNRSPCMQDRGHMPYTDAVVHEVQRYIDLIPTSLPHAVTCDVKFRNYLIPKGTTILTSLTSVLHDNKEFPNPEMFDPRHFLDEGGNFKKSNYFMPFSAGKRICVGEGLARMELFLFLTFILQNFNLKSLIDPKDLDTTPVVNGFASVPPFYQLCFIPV
CYP2C19 activ: cytochrome P450 2C19 (human) activation | recombinant CYP2C19, luciferin-H EGE luminescence; active compounds read high; 0 = fully inhibited enzyme, 1 = untreated enzyme | activation factor at 5 µM | 96,000 tested, under 10 active | AID 1025;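 active means activation factor of at least 2 at 5 µM in the primary screen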;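 further: 0 = wells with 2.5 mM tranylcypromine and 1 = vehicle-only wells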
Cav32 inh: blocks human Cav3.2 T-type calcium channel; B-score at 10 µM; AID 449739; Cav3.2-expressing cells, Fluo-4 calcium fluorescence FDSS; active compounds read low; hit rate 4% among 100,000;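 active means single-dose well whose peak fluorescence ratio is a statistical outlier from its plate by either plate-standardised score or position-corrected B-score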
* = called active by the depositor; . = not tested or not shown.

SMILES	CYP2C9 activ	CYP2C9 inh	CYP2C19 inhib	CYP2C19 activ	Cav32 inh
CS(=O)(=O)N(CC(=O)Nc1ccc2c(c1)OCCO2)Cc1ccc(Cl)cc1	0.9	5.2	2.3	1	0.49
[O-]C1=N/[N+](=C/c2ccccc2Cl)CC1	1.3	-34.5	-19.1	1.2	0.162
Cc1nc(N2CCN(C(=O)COc3ccccc3)CC2)c2c(C)c(C)sc2n1	0.1	92.6*	36.0	0.6	-3.95*
O=C(Cn1nc(-c2ccccc2)c2ccccc2c1=O)Nc1ccccn1	0.6	35.8	14.5	0.9	-1.28
CC([NH2+][O-])C(C)(C)NO (stereo not given)	1.1	-7.3	-10.4	1.1	0.477
CC(/C=C/c1ccccc1)NC(N)=O (stereo not given)	0.4	60.9*	32.2	0.7	-0.846
O=C(CSc1nc2ccccc2o1)Nc1nc2ccc(Br)cc2s1	0.2	80.6*	94.3*	0.1	-0.245
COc1ccc(NC(=O)C2=C(C)C(=O)OC23CCC(C)CC3)c(OC)c1 (stereo not given)	0.2	76.7*	87.1*	0.1	0.0307
COc1ccccc1S(=O)Cc1ccc(C(=O)NCCc2ccc(Cl)cc2)o1 (stereo not given)	0.4	64.8*	62.3*	0.4	-0.812
CCc1ccc(N2C(=O)/C(=C/c3cccs3)N(CC(=O)OC)C2=S)cc1	0.6	42.3	22.3	0.8	-0.092
COc1ccc2nc(NC(=O)CSc3nc4ccccc4o3)sc2c1	0.7	33.1	61.7*	0.4	-0.631
Clc1ccc(SCc2cc(-c3ccc(Cl)cc3)on2)cc1	0.8	20.5	1.9	1	-1.4
CCOC(=O)c1c(NC(=O)c2c(-c3ccccc3)noc2C)sc(C)c1-c1ccccc1	0.6	40.9	8.9	0.9	.
CCOC(=O)CC(=O)CSc1ccc2nnc(-c3ccccc3)n2n1	0.7	31.6	44.7	0.6	0.981
Cc1ccc(/C(COc2ccccc2O)=N\O)cc1	0.6	40.7	76.0*	0.2	-2.74
COc1ccc2c(c1)C(C1C(=O)CCCC1=O)c1ccccc1O2 (stereo not given)	0.4	64.1*	3.1	1	1.08
COC(=O)[C@H](CCSC)NC(=O)Nc1ccc(OC)c(Cl)c1	1.2	-16.6	41.7	0.6	0.547
O=C(CSc1ncc(-c2ccc(F)cc2)[nH]1)Nc1cccc(O)c1	0.9	10.3	50.7*	0.5	-1.71
O=C(CSc1nc(O)c(C2CCCCC2)c(=O)[nH]1)Nc1ccc(Cl)cc1	0.3	65.5*	15.3	0.8	-7.81*
C#CCSc1nncn1C(=O)/C=C/c1ccccc1	1	1.6	-11.4	1.1	0.551
Cc1ccc(S(=O)(=O)/N=S(\C)CC2CC2(Cl)Cl)cc1 (stereo not given)	1.6	-60.5	58.4*	0.4	0.351
O=C(NC1CC1)c1sccc1-n1cccc1	0.5	46.8	15.4	0.8	-0.0934
CCCCOc1ccc(OCCCC)c2c1NC1(N2)C(=O)N(C(C)=O)c2ccccc21	0.8	24.1	53.4*	0.5	-1.61
COc1ccc(N2CCN(C(c3ccccc3)c3sc4nc(C)nn4c3O)CC2)cc1 (stereo not given)	.	.	.	.	-0.872
CCC(C)NS(=O)(=O)c1ccc(S(=O)(=O)N(CC(=O)Nc2ccccc2)CC2CCCO2)cc1 (stereo not given)	0.1	92.2*	41.4	0.6	-2.98
SMILES	CYP2C9 activ	CYP2C9 inh	CYP2C19 inhib	CYP2C19 activ	Cav32 inh
CCOC(=O)CSc1nc2cc(C(=O)N3CCC(C(N)=O)CC3)ccc2c(=O)n1-c1ccccc1	0.4	58.6*	25.6	0.7	-0.154
Cc1cc(F)ccc1S(=O)(=O)Nc1ccccc1C(=O)Nc1ncn[nH]1	0.6	40.5	94.0*	0.1	-2.89
CSc1nc(N)nc(SCC(=O)c2ccc(C)cc2)c1C#N	0.5	53.9*	-2.9	1	-0.24
CCCCC(=O)c1c(O)c2ccccc2oc1=O	0.8	20.6	-10.1	1.1	-1.22
COC(=O)COc1ccc(S(=O)(=O)NC2CCCCCC2)cc1	0.1	87.7*	93.8*	0.1	0.00933
Cc1ccc(OC(C)c2nnc(N)s2)cc1Cl (stereo not given)	0.5	47.5	67.8*	0.3	.
Cc1ccc(CNC(=O)Cc2csc(Nc3nc(=S)[nH]c4ccccc34)n2)cc1	0.2	82.2*	64.9*	0.4	.
COc1ccc(N=c2oc3c(OC)cccc3cc2C(=O)NCc2ccco2)c(OC)c1	0.5	53.8*	30.1	0.7	-2.37
Cn1cc(SCC(=O)N2CCOCC2)c2ccccc21	1.3	-25.2	90.1*	0.1	0.667
O=C(NC1CCCCC1)c1ccc2c(c1)S(=O)(=O)c1ccccc1C2=O	.	.	.	.	-1.32
CCOC(=O)c1ccc(NC(=O)Oc2ccccc2)cc1	0.9	10.1	20.4	0.8	-0.583
COC(=O)c1ccccc1NC(=O)CSc1nnc(-c2ccncc2)o1	0.6	39.1	68.0*	0.3	1.25
Cc1cc(-c2cc(C(=O)NCc3ccccc3)on2)nc(NC2CCCC2)n1	.	.	.	.	-0.113
CC(C)(C)NC(=O)NC(=O)COC(=O)C1=COCCO1	1	1.3	-5.4	1.1	-0.0337
CCn1c(CNc2ccc(Cl)cc2)nnc1SCc1ccccc1	0.2	76.8*	65.5*	0.3	-8.49*
Cn1c2ccccc2c2c(C(=O)O)cn(C3CCCC3)c(=O)c21	0.9	12.4	1.5	1	.
O=C(Cn1cnc2ccccc2c1=O)NCc1ccc2c(c1)OCO2	0.9	7.8	5.7	0.9	0.0753
O=C(CCc1ccc(Oc2cc([N+](=O)[O-])cc([N+](=O)[O-])c2)cc1)N1CCCCC1	0.2	82.4*	53.7*	0.5	-1.31
Cc1ccc(C(=O)ON=C2CCN(S(=O)(=O)c3ccccc3)CC2)cc1	1	-2.9	12.3	0.9	-2.09
COc1ccc(C)cc1S(=O)(=O)N1CCC(C)CC1	1.4	-37.3	31.6	0.7	0.0284
COCCN(CC(=O)NCc1ccc(OC)cc1)C(=O)CCC(=O)Nc1nccs1	1	0.9	6.3	0.9	1.22
COc1ccc(OC)c(NC(=O)C2COc3ccccc3O2)c1 (stereo not given)	0.8	15.8	66.9*	0.3	-2.38
COc1cccc(-c2csc(N3CCN(C(=O)Nc4ccc(F)cc4)CC3)n2)c1	.	.	.	.	-6.48*
CCC(=O)O[C@]1(C(=O)SCF)[C@H](C)C[C@H]2[C@@H]3C[C@H](F)C4=CC(=O)C=C[C@]4(C)[C@@]3(F)[C@@H](O)C[C@@]21C	.	.	.	.	-0.491
CC1(C)CC(=O)C=C(Nc2ccccc2NC(=O)c2cnccn2)C1	0.6	42.2	0.4	1	0.00924
SMILES	CYP2C9 activ	CYP2C9 inh	CYP2C19 inhib	CYP2C19 activ	Cav32 inh
Cn1nc(-c2ccccc2)c2nc3ccccc3nc21	0.8	16.7	12.1	0.9	-0.648
Cc1nc(-c2ccccc2)sc1C1(C)CC(c2c(Cl)cccc2Cl)=NO1 (stereo not given)	.	.	.	.	-0.512
CCOC(=O)C1=C(O)/C(=C/c2cc(OC)c(OC)c(OC)c2)N=C1C	1	3.1	-1.5	1	2.45
O=C(CCNc1cccc(Cl)c1)c1cccs1	0.9	13.4	36.1	0.6	-1.92
O=C1NC(c2ccccc2)(C(F)(F)F)SC2=NCCCN12 (stereo not given)	0.8	20.8	68.4*	0.3	0.854
CCOC(=O)CC1C(=O)NCCN1C(=O)NC1CCCCC1 (stereo not given)	0.7	27.2	-2.7	1	1.11
CCc1nc(NCC2CCCN2CC)c2nnn(Cc3ccccc3F)c2n1 (stereo not given)	1.1	-8.8	-1.6	1	0.912

Source: PubChem BioAssay (several laboratories)
